Laboratory results published in the supplement of paper PMC10681739.

Molecular target: RUNX1 (UniProt Q01196)
Assay: RUNX1 binding intensity (PBM fluorescence) in presence of ETS1, normalised to RUNX1-only experiment (arbitrary fluorescence units); higher = stronger binding
Settings: RUNX1 concentration 2 nM; ETS1 concentration 25 nM
Protocol: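 Cooperative gcPBM on 36-bp genomic probes with neighbouring ETS1 and RUNX1 sites. Recombinant human RUNX1 (2 nM) was incubated alone or with ETS1 (25 nM) and detected with anti-RUNX1 antibody plus Alexa488 secondary. Values are medians over 4 replicate spots; the RUNX1+ETS1 data were normalised to the RUNX1-only data. The probes sit in constant array flanks that are not printed.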
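Also: Full-length recombinant human ETS1 or RUNX1 bound to double-stranded 36-bp genomic probes on microarrays, detected by protein-specific primary antibody and Alexa488 secondary, spot fluorescence as median of four replicate spots.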

Chain of RUNX1 (Q01196 whole entry): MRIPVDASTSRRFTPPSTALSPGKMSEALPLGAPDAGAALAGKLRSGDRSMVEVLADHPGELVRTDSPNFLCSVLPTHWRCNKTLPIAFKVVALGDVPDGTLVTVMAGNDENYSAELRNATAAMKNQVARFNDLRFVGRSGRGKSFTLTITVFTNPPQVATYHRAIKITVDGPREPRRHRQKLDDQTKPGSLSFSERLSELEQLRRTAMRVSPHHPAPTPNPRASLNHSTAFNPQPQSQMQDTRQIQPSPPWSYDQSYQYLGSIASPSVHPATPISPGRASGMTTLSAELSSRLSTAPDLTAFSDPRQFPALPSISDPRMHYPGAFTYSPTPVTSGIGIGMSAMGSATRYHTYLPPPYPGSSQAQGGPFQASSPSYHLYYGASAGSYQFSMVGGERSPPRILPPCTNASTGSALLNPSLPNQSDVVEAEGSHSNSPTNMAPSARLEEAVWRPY

| Sequence | RUNX1 binding intensity |
| --- | --- |
| GGGGCGGCTTCCGGCGGCGTGACCTGACCGCAAGAG | 9110 |
| CCAGCCACTTCCGCTCGTCCGCCTAATACCGCGCCT | 4930 |
| ACAAAGAAACCTACATCCTAAGCCACAGAATACAGC | 881 |
| CACCGCCGGAGTCCCGGATGTGGTTGCTAGGGCAGC | 3280 |
| GCAGCCCAGCTTCCTGCAGACCAAAACCACAAGCAG | 4140 |
| GCTCCCTGGACAGGATGTGGTGCCGAGTAAACAGCT | 1410 |
| AACAAAGAGAGAGGAAGTGGGTTGGGCGGGGGGGGT | 1040 |
| TGCAGTCGTGAAAAAGGAAGTGGTTAAAGTGGATAC | 1520 |
| AGGGACCCGGATGTCTGGTCTGCGGCTGCTCCTCTA | 1250 |
| GCTGATAAAACAGGATGTGGTAAAGAAGCCGGCCAA | 8590 |
| CCCAAGCTACGGAAGTTAAACCTCAAACATGAAATC | 1410 |
| ACCCCGGAAGTGTGGGCGCGGCTGCGGTTTAACCCG | 8200 |
| CCGGTCCGCTCGCCGGAAATGCGGGCTCTCCTGCCG | 1240 |
| CAGAGAGAGGCCACATCCCTGTGGTCACACATACCC | 1030 |
| CTCCTTCCTGTGTGTTACTCTTAAAAACCACAGAGG | 3040 |
| GAGGGTTGCTGGGGGGAAGTGTGGTAAATCTTTTCC | 930 |
| GCGCCAGTCACCGTTTCCTGTGGTTTGCTGCCCGCC | 2810 |
| GGTTTAACGTTTCCGGTTTGTGGCTAGTTTCTTGTC | 3520 |
| GGTCTCTGCTTCCGGTCCTTGTGGTAGCACCTCTGT | 2710 |
| GGGAACTGGGGAAGGGGATGTGGTAACCAGAACCAC | 1050 |

| Sequence | RUNX1 binding intensity |
| --- | --- |
| GGGCCAGAGACGCCGGAAGTGACCGCGCGGTGCGCC | 1210 |
| GCCTGCAGCTTCTTCCTGTGGCTTCTGCATCTCAGG | 1320 |
| GACCGAGAGGAAGCAGCAAGGATCCTGCGGTTCCAG | 875 |
| CCAAGCACTTCCTGCTGTTAGCTTTGTGGGCTGAGT | 1600 |
| CAACAACCGGAAGTGGGGCGGGCCGCAGTACCCGCC | 3010 |
| AGACGGTAGGCCAGGAAACCGCAGGCCCCTGCCGGG | 10600 |
| ACACTGGCCGGAAGGGGCGGGACCGCGAGTTAAGAG | 1320 |
| ACGTTTCGGGGTTTCCGGGCCAGCGGTTTCGGGCGC | 2050 |
| TGCTCAAATGCAGGATGTGGTCTGAGAGTTTCTCCT | 1680 |
| TAAGGATGTGTGGCTTCCAGATCAAAAACCGCAAAA | 10600 |
| CAGATTCAAGGAAGTGGTGGTGGTTTGGTGTCGTTG | 907 |
| TGCCGGGCCCCGGATGTCACCGCAGCCGCCATCTTA | 1990 |
| ACATTCTTCCGGTTGGACCTCCGCGGTCAGCGCTGT | 3220 |
| ATCTTGGCCCATATCCTGTGGTGTTCTGCTAGAGGT | 1290 |
| TACCAACAGGAATCTTTGGGGTCTAAACCGCAAACA | 5090 |
| TAAAACACCAGGAAACTCTGTGGTGAGTGGGAGGTG | 903 |
| GAGCCCAACCGGCATCCGTCGCGGTTGGACGTGGGC | 1070 |
| CTCGTGCGTCACTTCCGCCCCGCAGACCCGCCCACT | 2420 |
| TGGAAGGCCGGAAAAGGTTTACCACCACACTCCGGT | 1320 |
| CCCAGGCTTCCGGGTTGAATATGTGGGCTGAGGCGA | 1420 |
